Screening results: PubChem BioAssay, National Center for Advancing Translational Sciences (NCATS)
USP2a inh – USP2a (human) protease inhibition; USP2a enzymatic assay, qHTS inhibition; Potency, µM (titrated, usually from 38.3 µM), inactives show at the top dose activity change, negative = inhibition, hits mostly inhibitors; 60,000 compounds, 0.1% hits; O75604; AID 927; further: nearly all actives have a fitted effect of over 60% in size
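Coupled readout: USP2-cleaved Ub-PLA2 (20nM final) turns over NBD C6-HPC (20uM final), Ex 460nm/Em 535nm after 2.5 h, time-zero read flagging artifacts. Enzyme (20nM final, pH 8.0 Tris) given 30 min RT with compound first; NEM defines full inhibition.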
Casp7 inh – blocks human caspase-7 allosterically or competitively | P55210 | recombinant caspase-7, Ac-DEVD-AFC fluorescence rate | Potency, µM (highest dose often 57.5 µM), without a hit: top-dose activity change, negative = inhibition, actives largely listed as inhibitors | 75,000 compounds, 0.02% hits; active means well fitted inhibition curve with a large enough effect in the main read-out, with a control signal flat, not every such curve was filed as active; inconclusive means small, poorly fitted or top-dose-only effect, or a change in a side signal; further: % of control where 0% means no effect
ALOX15B inhib – 15-hLO-2 (ALOX15B) enzyme inhibition; O15296; purified 15hLO-2, xylenol orange hydroperoxide absorbance; Potency, µM (top dose mostly 57.1 µM), without a hit: at the top dose activity change, negative = inhibition, actives largely listed as inhibitors; 110,000 compounds, 0.56% hits; AID 881; further: on the % scale 0 is the no-effect control and ±100 the full control effect; nearly all actives have a fitted effect of over 60% in size
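Purified human 15hLO-2 (50 nM) preincubated 15 min with compound, then 45 uM arachidonic acid for 90 min at RT in 25 mM Hepes pH 7.5, 0.01% Triton X-100. Hydroperoxide detected by Fe-xylenol orange; 573/405 nm absorbance ratio.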
Casp1 inh – blocks human caspase-1 allosterically or competitively; AID 900; Potency, µM (doses to about 57.5 µM), without a hit: top-dose activity change, negative = inhibition, most hits filed as inhibitors; Caspase-1 enzyme, Ac-WEHD-AFC fluorogenic rate; 75,000 compounds, 0.03% hits;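 further: plate controls were vehicle for no effect and no substrate for full effect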
15-hLO inh – inhibitors of human 15-lipoxygenase (ALOX15); P16050; purified 15hLO-1, xylenol orange hydroperoxide absorbance; Potency, µM (highest dose often 57.1 µM), inactives show at the highest dose activity change, negative = inhibition, most hits filed as inhibitors; 74,000 compounds, 1.4% hits; further: on the % scale 0 is the no-effect control and ±100 the full control effect; nearly all actives have a fitted effect of over 55% in size
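Hydroperoxide formed from arachidonic acid (50 uM) by purified human 15hLO-1 (40 nM) oxidizes ferrous iron, and the ferric-xylenol orange complex is read at 573 versus 405 nm. Compounds were preincubated 15 min; reaction ran 6 min at room temperature.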
An asterisk follows results filed as active; ! = not active in a repeat; [ ] = remark or other dose. This excerpt belongs to a sample that is enriched for hits. Unless noted, the call rests on the fitted dose curve; in most records, active means well fitted curve in the direction sought with a large enough effect; inconclusive means small, poorly fitted or top-dose-only effect, or another doubt; inactive means no such curve, though single readings can be large; an effect the other way counts as inactive or inconclusive. Potency means the concentration at half of the fitted maximal effect.

`CC(C)c1ccc(O)c(N)c1` gave ALOX15B inhib 5.01µM*.
N#Cc1c(SCC(=O)O)nc(N2CCCCC2)c2c1CCCC2 was read as ALOX15B inhib -6.6%.
`COc1cccc(Nc2ncc3ncc(=O)n(CCc4ccccc4)c3n2)c1` gave USP2a inh inconclusive, Casp7 inh -29.9%, ALOX15B inhib 13.0%, Casp1 inh -15.5% and 15-hLO inh inconclusive.
`c1coc(-c2nc(-c3ccco3)c(-c3ccco3)nc2-c2ccco2)c1` gave USP2a inh inconclusive, Casp7 inh inconclusive, ALOX15B inhib -26.4% and 15-hLO inh 2µM*.
For O=C1CCCC2=C1C(c1ccc3c(c1)OCO3)c1c([nH]n(-c3ccccc3)c1=O)N2 (stereo not drawn) the results were USP2a inh 11.6%, Casp7 inh 2.5%, ALOX15B inhib -29.6%, Casp1 inh -3.8% and 15-hLO inh -7.2%.
`CCOC(=O)c1ccc(NCc2ccc3c(c2)OCO3)cc1` gave USP2a inh 12.6µM*, Casp7 inh -4.8%, ALOX15B inhib 3.9%, Casp1 inh -3.1% and 15-hLO inh inconclusive.
`CC1CCC2C(=O)N3C(CCC(C)[C@@H]3c3ccc(-c4ccco4)cc3)C(=O)N2C1c1cccc(N2CCCC2=O)c1` (stereo partly drawn) gave Casp7 inh 1.0%[11.5 µM], Casp1 inh -2.5%[11.5 µM] and 15-hLO inh 5.01µM*.
Screening CC1CCC2C(=O)N3C(CCC(C)[C@@H]3c3cccc(N4CCOCC4)c3)C(=O)N2C1c1cccc(N2CCOCC2)c1 (stereo partly drawn) returned Casp7 inh -1.0%[11.5 µM], Casp1 inh -2.0%[11.5 µM] and 15-hLO inh 5.1%[11.4 µM].
COC(=O)/C(C#N)=C1/SC=C(C)N1c1ccccc1 was read as ALOX15B inhib 3.2%.
`Cn1c(=O)c2c(nc(CN3CCN(Cc4ccccc4)CC3)n2Cc2ccccc2)n(C)c1=O` gave Casp7 inh -9.7%, ALOX15B inhib 5.5%, Casp1 inh -9.4% and 15-hLO inh 20µM*.
For O=C(Nc1ccc(N2CCOCC2)cc1)c1ccc2nc(-c3ccco3)c(-c3ccco3)nc2c1 the results were USP2a inh 24.0%, Casp7 inh -6.0%, ALOX15B inhib -23.7%, Casp1 inh -4.4% and 15-hLO inh -22.8%.
O=C(NCCN1CCCCC1)c1ccc(Cc2nc3ccccc3[nH]2)cc1 was read as Casp7 inh 0.4%, Casp1 inh -1.9% and 15-hLO inh 4.1%.
For CCOc1ccc2nc(NC(=O)COC)sc2c1 the results were USP2a inh 4.2%, Casp7 inh -1.8%, ALOX15B inhib 14.5%, Casp1 inh 0.6% and 15-hLO inh 1.2%.
Screening O=C(Nc1ccc2c(c1)OCO2)[C@@H]1[C@@H]2C(=O)N(C3CCCCC3)C(=O)[C@@H]2C2c3ccccc3C=CN21 (stereo partly drawn) returned USP2a inh 37.6%, Casp7 inh inconclusive, ALOX15B inhib 3.9%[11.4 µM], Casp1 inh inconclusive and 15-hLO inh inconclusive.
Screening COc1ccc(CCn2c(-c3ccco3)nc3ccccc3c2=O)cc1OC returned USP2a inh 39.0%[7.66 µM], Casp7 inh -0.3%, ALOX15B inhib 3.3%[2.29 µM], Casp1 inh 0.5% and 15-hLO inh 3.98µM*.
For CCCCCc1nnc(NC(=O)C2CCCO2)s1 (stereo not drawn) the results were USP2a inh -1.4%, Casp7 inh 0.3%, ALOX15B inhib -10.7%, Casp1 inh 0.2% and 15-hLO inh 0.2%.
For O=C(Nc1ccc(N2CCCC2)cc1)C(Cl)c1ccccc1 (stereo not drawn) the results were ALOX15B inhib 12.6µM*.
`CCCOc1ccccc1-c1nc2n[nH]nc2c(=O)[nH]1` gave USP2a inh 10µM*, Casp7 inh -7.6%, ALOX15B inhib 0.1%, Casp1 inh -5.7% and 15-hLO inh 15.8µM*!.
COc1ccc(Oc2cn[nH]c2-c2ccc(O)cc2O)cc1 was read as USP2a inh 5.5%, Casp7 inh -1.1%, ALOX15B inhib -4.7%, Casp1 inh -1.4% and 15-hLO inh -16.4%.
Screening C[C@]12CC[C@H]3c4ccc(OC[C@H]5CO5)cc4CC[C@H]3[C@H]1CC[C@@H]2O returned Casp7 inh 0.6%[11.5 µM], Casp1 inh -0.8%[11.5 µM] and 15-hLO inh -7.2%[11.4 µM].
For O=c1cnc2cnc(Nc3ccccc3)nc2n1Cc1cccs1 the results were USP2a inh 104.8%, Casp7 inh -27.2%, ALOX15B inhib 12.2%, Casp1 inh inconclusive and 15-hLO inh -9.0%.
For O=C(Cn1sc2ccccc2c1=O)NC12CC3CC(CC(C3)C1)C2 the results were ALOX15B inhib 0.794µM*.
`CCOc1ccc(C2C(C#N)=C(N)SC(N)=C2C#N)cc1OCC` gave USP2a inh inconclusive, Casp7 inh -10.8%, ALOX15B inhib inconclusive, Casp1 inh -9.8% and 15-hLO inh inconclusive.
`O=c1c2ccccc2sn1-c1cc(S(=O)(=O)N2CCOCC2)ccc1N1CCCC1` gave ALOX15B inhib 1µM*.
`C=CCn1c(=O)c(C(=O)NCCNCC)c(O)c2ccccc21` gave USP2a inh 12.6µM*, Casp7 inh 1.8%, ALOX15B inhib 7.9%, Casp1 inh 1.1% and 15-hLO inh 15.0%.
Cc1cn([C@H]2C[C@H](O)[C@@H](COC(N)=O)O2)c(=O)[nH]c1=O was read as Casp7 inh 2.3%[11.5 µM], ALOX15B inhib -6.6%[11.4 µM], Casp1 inh 0.1%[11.5 µM] and 15-hLO inh -3.1%[11.4 µM].
Screening CN1CCC(=C2c3ccccc3Sc3ccccc32)CC1 returned USP2a inh 29.1%, Casp7 inh -0.5%, ALOX15B inhib -1.7%, Casp1 inh -3.7% and 15-hLO inh -10.5%.
N#C/C(=C\c1ccc(O)c(O)c1)C(=O)Nc1ccccc1 was read as USP2a inh -19.9%, Casp7 inh -2.3%, ALOX15B inhib inconclusive, Casp1 inh -5.0% and 15-hLO inh 3.16µM*.
`COc1ccccc1N1CCN(C/C=C/c2ccc(N(C)C)cc2)CC1` gave USP2a inh 10.2%, Casp7 inh -0.2%, ALOX15B inhib 37.9%, Casp1 inh -1.6% and 15-hLO inh 25.1µM*.
Cc1ccc(C(=O)c2c(C)oc3c2C(=O)C(=O)c2ccccc2-3)cc1 was read as ALOX15B inhib 25.1µM*.
O=C1CC(Nc2ccc(N3CCOCC3)cc2)C(=O)N1c1cccc(C(F)(F)F)c1 (stereo not drawn) was read as Casp7 inh 1.8%, ALOX15B inhib 20µM*, Casp1 inh -3.1% and 15-hLO inh inconclusive.
For CCOC(=O)CCN1CCN(C(=O)c2ccc(-n3c(=O)c(=O)[nH]c4ccccc43)cc2)CC1 the results were Casp7 inh -1.2%, Casp1 inh -2.4% and 15-hLO inh 12.6µM*.
For CN1[C@@H]2CC[C@@H]1CC(OC(=O)[C@H](CO)c1ccccc1)C2 (stereo partly drawn) the results were ALOX15B inhib 0.6%[0.0915 µM].
